According to PubChem BioAssay (NCI):
About 83,000 compounds went through this panel and 20% of them were active in at least one assay; those are over-represented in the sample as a whole.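 Interpretation: 100, growth as untreated; towards 0, rising growth inhibition; 0, no net growth; 0 to -100, cell death. Compounds scoring below 10 were considered active.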 Unmarked numbers belong to inactive results. Active and inactive are the calls of the source.

Tests used:
Experiment in all cases: NCI-60 one-dose screen, 48 h (100 = growth as untreated, 0 = no growth, -100 = all killed)
Details in all cases: 10 µM unless noted
OVCAR-8 ovarian = test system: OVCAR-8 ovarian
OVCAR-5 ovarian = test system: OVCAR-5 ovarian
SK-OV-3 ovarian = test system: SK-OV-3 ovarian
IGROV1 ovarian = test system: IGROV1 ovarian
HS 578T breast = test system: HS 578T breast
NCI/ADR-RES ovarian = test system: NCI/ADR-RES ovarian
T-47D breast = test system: T-47D breast
OVCAR-4 ovarian = test system: OVCAR-4 ovarian
OVCAR-3 ovarian = test system: OVCAR-3 ovarian

SMILES	growth (OVCAR-8 ovarian)	growth (OVCAR-5 ovarian)	growth (SK-OV-3 ovarian)	growth (IGROV1 ovarian)	growth (HS 578T breast)	growth (NCI/ADR-RES ovarian)	growth (T-47D breast)	growth (OVCAR-4 ovarian)	growth (OVCAR-3 ovarian)
N#CCCN(CCO)c1ccccc1	102%	108%	101%	103%	102%	112%	92%	–	–
CCc1ccc(CCN2C(=O)c3ccccc3C2=O)nc1	102%	129%	98.1%	–	119%	128%	94.8%	101%	–
COc1ccc2c(c1)C(=O)/C(=C/c1cccc(OCC(=O)c3ccccc3)c1)CC2	78.6%	102%	120%	–	98.6%	–	70.6%	81.5%	89.2%
CN(C)CCCN1c2nc3ccccc3cc2Sc2cc3ccccc3nc21	-67% (active)	-58.5% (active)	–	–	2.82% (active)	-23.1% (active)	-71.9% (active)	18.9%	-81.4% (active)
ClC1=C(Cl)C(Cl)=C(Cl)C1=C/C=C/c1ccccc1	-41.7% (active)	-77.9% (active)	-22% (active)	–	-5.58% (active)	-0.902% (active)	-4.63% (active)	14.7%	-88.7% (active)
c1ccc(-n2nnnc2-c2cccc3ccccc23)cc1	30.5%	35.5%	5.6% (active)	–	–	-12.6% (active)	31.8%	59.6%	-26.8% (active)
CCCCCCCC1(C)NC(=O)NC1=O (configuration not stated)	104%	163%	114%	–	114%	138%	123%	105%	115%
Cc1ccccc1NC(=O)c1cc2ccccc2cc1O	60%	77.9%	61.1%	30.2%	–	27.8%	49.9%	56.1%	-10.2% (active)
OC(Cc1cccnc1)c1ccccc1 (configuration not stated)	96.5%	92.8%	–	114%	112%	107%	112%	107%	–
CCOC(=O)c1c(C)c(C(=O)OCC)n(C)c1C	120%	114%	98%	–	92.6%	118%	90.7%	101%	–
CC/C(=C\c1ccc(N(C)C)cc1)c1ccncc1	54.7%	74%	74.6%	49.7%	–	–	40%	69.5%	42.3%
Cc1ccc(C=C2C(Cl)=C(Cl)C(Cl)=C2Cl)cc1	-42.9% (active)	-80.7% (active)	-38.5% (active)	–	-9.6% (active)	-3% (active)	-44.6% (active)	-35.3% (active)	–
NC(=Nc1ccccc1)SCCCCSC(N)=Nc1ccccc1	83.7%	83.3%	108%	75.3%	–	66.3%	62.2%	77.3%	72%
O=Nc1ccc(O)c(=O)cc1	43.8%	68.1%	108%	18.7%	107%	38%	18.5%	–	–
O=C(/C=C/c1ccccc1Cl)c1ccc(O)cc1	96.8%	138%	86%	–	80.5%	–	58.8%	63.3%	–
Nc1ccccc1-c1ccc([N+](=O)[O-])cc1	75.3%	75%	90.6%	56.2%	–	52.2%	38.6%	63.2%	71.7%
CC(O)c1nc2c(c(=O)n(C)c(=O)n2C)n1C (configuration not stated)	105%	104%	102%	–	118%	–	97.6%	104%	108%
CC(=O)n1c2ccccc2c2ccccc21	100%	89.3%	122%	101%	–	100%	105%	105%	114%
COc1c(O)cc2oc3cc(O)c(CC=C(C)C)c(O)c3c(=O)c2c1C/C=C(\C)CCC=C(C)C	24.4%	84.7%	100%	81.4%	–	-39% (active)	77.1%	72.6%	62%
O=C(N1CCC(CN=c2cc3n(-c4ccc(Cl)cc4)c4ccccc4nc-3cc2Nc2ccc(Cl)cc2)CC1)N1CC1	-67.4% (active)	-78.3% (active)	-63.7% (active)	-92.3% (active)	-56.4% (active)	-45.5% (active)	-46.8% (active)	-74.6% (active)	–
CC(=O)Oc1ccc(C23c4ccccc4C2(OC(C)=O)c2cc(OC(C)=O)ccc23)cc1 (configuration not stated)	49.6%	86%	110%	91.9%	–	39.3%	38.9%	92.3%	78.2%
COc1cc(/C=C2\COc3ccc(O)c(O)c3C2=O)cc(OC)c1	14.6%	-29.2% (active)	38.2%	-61.3% (active)	21.8%	0.0937% (active)	-12.1% (active)	31.1%	–
O=C1OCCCCCCCCCC#Cc2ccccc21	105%	99%	97.3%	72.1%	108%	99.7%	80.1%	–	122%
Cc1ccc(C(O)C2=CC(=O)c3ccccc3C2=O)cc1 (configuration not stated)	91.3%	95.4%	105%	89.6%	104%	96.4%	76.5%	–	93.3%
COc1ccc(/C=C2\NC(=S)NC2=O)cc1	104%	95.2%	83.8%	96%	–	115%	86.3%	–	107%
CN(C(=O)c1ccccc1)N(C)C(=O)c1ccccc1	103%	99.3%	105%	95.2%	109%	108%	94.5%	–	127%
CC(=O)NC1(C(=O)O)CCCC1	99.8%	158%	118%	–	122%	140%	128%	112%	112%
COc1ccc(OC)c(/C=C/c2nc(=S)n(-c3ccc(Cl)cc3)[nH]2)c1	88.6%	116%	73.5%	40.1%	98.7%	–	72.5%	91.6%	–
CCCCCCCC/C=C\CCCCCCCCOc1ccccc1CC(=O)NCC[N+]1(C)CCCC1	80.9%	62.1%	–	10.9%	86.9%	110%	90.5%	86.8%	91.8%
